A number with no mark means an inactive call. No rule for the calls is given here.
Molecular target: CD276, Q5ZPR3
Sequence (Q5ZPR3 whole entry): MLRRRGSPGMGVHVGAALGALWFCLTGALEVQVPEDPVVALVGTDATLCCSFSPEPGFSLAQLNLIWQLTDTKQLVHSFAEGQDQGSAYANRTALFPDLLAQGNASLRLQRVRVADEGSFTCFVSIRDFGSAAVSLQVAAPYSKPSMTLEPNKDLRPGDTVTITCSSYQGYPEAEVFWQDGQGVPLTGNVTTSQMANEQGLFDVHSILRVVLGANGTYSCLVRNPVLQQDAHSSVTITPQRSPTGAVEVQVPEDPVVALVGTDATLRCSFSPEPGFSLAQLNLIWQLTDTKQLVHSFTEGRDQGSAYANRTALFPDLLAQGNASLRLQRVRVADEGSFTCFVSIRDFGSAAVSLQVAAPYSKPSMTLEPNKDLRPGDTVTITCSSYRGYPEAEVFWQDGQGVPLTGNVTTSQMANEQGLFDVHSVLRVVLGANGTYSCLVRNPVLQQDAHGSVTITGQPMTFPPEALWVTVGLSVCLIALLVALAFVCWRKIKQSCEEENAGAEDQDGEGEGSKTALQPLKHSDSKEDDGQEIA

| Binder | binding in a display sort |
| --- | --- |
| d2r2_design_ppi_370_dldesign_0_cycle1_af2pred (protein) RVISPAEIVELHTAANAALREALEGDPEAGLARLRAVADRAAALSPALGAALRAEAEGARAALAAAAAAAAA | not found |
| d6r1_design_ppi_62_dldesign_0_cycle0_af2pred (protein) VEEARALAESAEQAAEAGSYLLAALNLERAVRLAEELARRGEGLEEVRRIAERVAEVAKRVAESPEVRERAEEILRRAKRIIEEI | not found |
| d6r1_design_ppi_30_dldesign_0_cycle0_af2pred (protein) EKEEIIKKAKELKEQAEKVLAEDVSPLAKKVAEQAIKHAEKAIEAAKAGDLEEAKAHLSSAEAFVLGLTR | not found |
| d6r1_design_ppi_51_dldesign_0_cycle0_af2pred (protein) ALAEAQKQLAQARALVLGAEAAVEHAERSSPEEGRRALAAARDLIAQAKEKAKAAAKHPETKAEAEKLLKEAEKLEARAAAVEAAL | not found |
| d2r6_design_ppi_69_dldesign_0_cycle1_af2pred (protein) GLEAAQAEASRLWRQLTPEGRAAAARAVNARVAGDTAAAAAILAAAKAADPAQGALAEAAAEALLRAIDLANAQAAAEAAARAAAA | not found |
| d6r1_design_ppi_3_dldesign_0_cycle0_af2pred (protein) EEELARAAEAARRQAEVAEALAEQAAAADPANQPLADEARRLAERARELAERGATVEEIREALLEVSRAAARAAAALNAAVAA | not found |
| d2r6_design_ppi_333_dldesign_0_cycle0_af2pred (protein) MEEEGKKKAEEALKKAEESLKLAKSGKKLKEAEKKFAEALSLMEEAKPYLNKNPEVNKKLSKKLGEAAKALIAAKA | not found |
| d2r6_design_ppi_493_dldesign_0_cycle1_af2pred (protein) SATEAQVAAVKAKIDAATQAALNAHAARLTAAGIQAVIQTAYDASKAAGAEVKAGGDPEKAAAAAIKAVNDTAEAAAA | not found |
| d6r1_design_ppi_243_dldesign_0_cycle1_af2pred (protein) AEAVARAARDARAQIELAEALLKQGLAAAKTDPAQALLAYNAALAAARSAVRIAARAPEVLEEARAALAAVEAAKAKVQAQAA | not found |
| d2r7_design_ppi_474_dldesign_0_cycle1_af2pred (protein) MASLEAGYQQFLDSIAALPLDRADAQLAAQAARHRELAARYAAAAEAAADPAVAARLRARARDHEAAAAAVEAIRAEVTARAAARA | not found |
| d2r4_design_ppi_198_dldesign_0_cycle1_af2pred (protein) AASAAMRAFTAAYGAANAAVARLYAADPAAGAAAARALQAALDEALALGAATGVAGIEEGAAALAAAAAALAAEAAALAAA | not found |
| d2r6_design_ppi_356_dldesign_0_cycle0_af2pred (protein) SEEELEKTRASLEQLKGLAEWQAAQHPEQAPLYAEAARLAEEGMKATVEEARQLGAQASALLGRAVGAAAA | not found |
| d6r1_design_ppi_251_dldesign_0_cycle0_af2pred (protein) DAARALLLRTAENAAQMLRLLGVDEATAEAVLARLTAAAAAGPAAFAAAARAAAAELEAQPSLNARTAGAALRTAAATAEAEIAAL | not found |
| d2r6_design_ppi_231_dldesign_0_cycle1_af2pred (protein) AAAAEAAAAADERIATGAAAVAAMARVGARRGVEAARRLGERMLEAVTRAMAAEDPAAGARAREVGTAVFEAEIAAAAAAAAA | not found |
| d6r1_design_ppi_197_dldesign_0_cycle0_af2pred (protein) AAELAALEAEFRDQLEVARQAARFSPASAAAFLAGVAASLRRRLPPALGAAFAARADAAAAAARLLGEDPAAGEALFAAVLA | not found |
| d2r7_design_ppi_218_dldesign_0_cycle0_af2pred (protein) SAAEAEAKRYINHAETTLATAKQLAERSTPEQAARYYRAAGEIAWKDYEKAGEALSPEEGEKMRKKGKEVKEELEKKAKELEEK | not found |
| d6r1_design_ppi_232_dldesign_0_cycle0_af2pred (protein) AEEFAEEAKKELEEIEKMIKEGEARADGEQIAVEAIEKAGEALKKAKEFKKKDPKVGEEAAKEFLKAINEATKAANAKAAAA | not found |
| d2r6_design_ppi_32_dldesign_0_cycle1_af2pred (protein) MKEELKKALKNAEDAAATAKQVAASDPEAKAKVEELEKEARKLAKEGLEGTEEKAEEALKRVGELTREILRIASQQFAKQQA | not found |
| d6r1_design_ppi_198_dldesign_0_cycle1_af2pred (protein) GEAEKVEKAKEKAAEKINEALALASKGAIEGDVEKVKEAKEILKEAVKEAKAVSPEAAKYAEELAKKAEEIIEAMEKSAKAAA | not found |

| Binder | binding in a display sort |
| --- | --- |
| d2r6_design_ppi_69_dldesign_0_cycle0_af2pred (protein) ALEELRRRASELWRALSPEARQAAARAVNARVAGDEAAAEAILAEQEARDPEQGALARAAADAALAAIDLANAQAAAAARAAAAAA | not found |
| d6r1_design_ppi_2_dldesign_0_cycle0_af2pred (protein) EEERRRAIEAAEGAVEAARKNLELFREAHPEATEEIARLEARVEEARREAERAREEGASVEEARRVLERARAVQAEITRALHRANLA | not found |
| d6r1_design_ppi_2_dldesign_0_cycle1_af2pred (protein) AEAKKKAIEDAEGAAEAAKKFLDLFKEAFPEAKETIAALQAKVEAAKKAAEKARKEGADVATAQAVLDQARAVQVDIINALNEATRS | not found |
| d6r1_design_ppi_229_dldesign_0_cycle0_af2pred (protein) EEARELARRTAEEAEELIKKALPEEDRELAELAGDLVRAGAEAATTNPAQGRAAFRTAAGILRSAGAEEAAEEVERRMEEMLRRIA | not found |
| d2r6_design_ppi_95_dldesign_0_cycle1_af2pred (protein) AEAQAQAKAIVQQGYQDARALIDKYGLPVAAKVKVFNLVSAGAIIAEQGGTVEEVAAAVEAALAAAKAAAA | not found |
| d2r7_design_ppi_460_dldesign_0_cycle1_af2pred (protein) AAALAAARAAAAAAAAEAVARAAAEGPGLGLLMANEAARLLREAAAGDAAEVRAAAARLLAFAEQAIAAARANRAQAAAAR | not found |
| d2r2_design_ppi_429_dldesign_0_cycle1_af2pred (protein) AAAEALRRALGAVLVAAHEAANRAAAERGLAAAEEVLAAGRAAGHALAARHPGAALARRAVDSQVAASAHVARHIAARAAALR | not found |
| d6r1_design_ppi_13_dldesign_0_cycle1_af2pred (protein) AAEAKAAEKAARAELAKLRAVAAANPVHGGEILLAVARAAAEVNRLIAKGLAGTPEEAKAAAEAAKAAVAKARAEAAALA | not found |
| d2r6_design_ppi_165_dldesign_0_cycle0_af2pred (protein) MEVVEKVAELARKAAEAVERNLGEGFALAIQAADLAAEHEEVAEEAAEAAEEVLRKRAEEHPEHRERLLRLAEDFRSAVAHLLAQKA | not found |
| d2r2_design_ppi_470_dldesign_0_cycle1_af2pred (protein) AAARARAYVALWQAANRAFAAAFATGSDAALAAARAAAAAAGAVLPGGRDAFLATVDSQAAALRAARAAAAAAAAA | not found |
| d6r1_design_ppi_82_dldesign_0_cycle1_af2pred (protein) AAATQQQLTQAVRDALLARVAAVAADPSQAELLRRVTRSAVLMMGALEGLEGARAFAERAIAAAAAVGPEAAAAVREGAREGLEEYAA | not found |
| d6r1_design_ppi_138_dldesign_0_cycle1_af2pred (protein) GKKKEEAEKLIKEAKEVKEKAEEAAKLAKELGNEEAAKAAQKAIEEAEKAIEAAKEGKLEEARLHLAKAKGYLLRAQGLIANKLAAA | not found |
| d2r7_design_ppi_31_dldesign_0_cycle1_af2pred (protein) AEAEALEAGAQVLSIVTATRAQTVAAFAQDPALGRQMYRQLQAAVRLAETTAKAYPAVAAELLAAAAAARAEAQAAL | not found |
| d6r1_design_ppi_239_dldesign_0_cycle1_af2pred (protein) DKAVLEEAEKVFKEALAVAEEIVAEGAKNPAYAAFAKAFAKQLKAQLAEAKKLTPEEALKAAKKLLDAAKQALKLVSE | not found |
| d6r1_design_ppi_222_dldesign_0_cycle1_af2pred (protein) SAEAAALKEEAEKLGKEALAAAEELKKVDPEKGERLKSQIKGLELQAISSYDLAAVNPAALATAKKAREQLEKLGREAKEAV | not found |
| d6r1_design_ppi_203_dldesign_0_cycle1_af2pred (protein) AQEQVVKEAQQLLLAASQAISKALVRAAQGTLQQADIEAAQKLIEAAAKAAEKAPPEAKARLNKGVEGLKELLEGALQTAKLAK | not found |
| d6r1_design_ppi_11_dldesign_0_cycle1_af2pred (protein) EMEKAQKELLEAANKAMTTLFKAAAAASAKGDNATAGQLVEAAGEVSKLAKEAVKKSPEAMKEAAKKLKEAAAAGAKLGAA | not found |
| d2r6_design_ppi_176_dldesign_0_cycle1_af2pred (protein) ALREEVEKKMGEVLDLLKELQEKKKKGELTPEQIELMQQSMRELAKAAGYLASGDKVEEAKKEAEKALELAKKALEE | not found |
| d2r3_design_ppi_395_dldesign_0_cycle1_af2pred (protein) SREALRQAGQLAVQAQTLANRGLALLLADPAAAPEAQALLDQAAALGEQAPVAAPVAETGRAQFAALAARL | not found |

— article PMC13494018
